Experimental data from the supplement of paper PMC9925115.
± gives the uncertainty stated by the source.

How the values were obtained:
FLX1 = assay: cell viability z-score within plate (CellTiter-Glo), mean of 3 biological replicates; higher = higher viability relative to plate (less growth inhibition); details: 2 µM; time (hr): 120
Protocol: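 FLX1 fibrolamellar carcinoma cells (DNAJB1-PRKACA fusion), 600 cells/well in 384-well plates, treated with a Selleck kinase inhibitor library (L1200) at 2 uM for 5 days (120 hr); viability by CellTiter-Glo. A z-score was computed within each plate and averaged over three biological replicates.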

[1] = system: FLX1 + dox-induced PRKAR1A G325D; assay: difference in log2 fold change of viability vs plate median (dox-induced PRKAR1A G325D minus uninduced); higher = compound less effective when PKA is inhibited; details: concentration: not stated (2 or 5 uM); 5 days
Protocol: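 For each plate a log2 fold change vs the plate median was derived, and the values without dox were subtracted from those with dox, averaged over three biological replicates.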

SMILES: C=CC(=O)Nc1cccc(Oc2nc(Nc3ccc(N4CCN(C)CC4)cc3OC)ncc2Cl)c1
- cell viability z-score within plate (FLX1): 0.221 ± 0.37
- difference in log2 fold change of viability [1]: -1.14

SMILES: COc1cc(N2CCC(N)CC2)ccc1Nc1ncc(Cl)c(-c2c[nH]c3ccccc23)n1
- cell viability z-score within plate (FLX1): -0.695 ± 0.23
- difference in log2 fold change of viability [1]: 0.0117

SMILES: O=c1cc(-c2cccc3c2Sc2ccccc2S3)oc(N2CCOCC2)c1
- cell viability z-score within plate (FLX1): 0.731 ± 0.28
- difference in log2 fold change of viability [1]: 0.329

SMILES: Cc1nc(Nc2ncc(C(=O)Nc3c(C)cccc3Cl)s2)cc(N2CCN(CCO)CC2)n1 [Dasatinib]
- cell viability z-score within plate (FLX1): -1.19 ± 0.2
- difference in log2 fold change of viability [1]: 0.18

SMILES: O=C1NC(=O)C(=Cc2ccc(-c3ccc(F)cc3)o2)S1 (stereo in doubt)
- cell viability z-score within plate (FLX1): 0.244 ± 0.32
- difference in log2 fold change of viability [1]: -0.0657

SMILES: CNc1nc(Nc2cn(C(C)(C)C#N)nc2C)ncc1C(F)(F)F
- cell viability z-score within plate (FLX1): 0.707 ± 0.76
- difference in log2 fold change of viability [1]: 0.145

SMILES: CCCCOc1c(C(=O)c2c(F)cc(C)cc2F)c[nH]c2nncc1-2
- cell viability z-score within plate (FLX1): -0.865 ± 0.43
- difference in log2 fold change of viability [1]: 0.486

SMILES: NC(=O)Nc1sc(-c2ccc(F)cc2)cc1C(N)=O
- cell viability z-score within plate (FLX1): -0.156 ± 0.51
- difference in log2 fold change of viability [1]: -0.89

SMILES: C[C@@H](Oc1cc(-n2cnc3ccc(CN4CCN(C)CC4)cc32)sc1C(N)=O)c1ccccc1C(F)(F)F
- cell viability z-score within plate (FLX1): 0.737 ± 0.18
- difference in log2 fold change of viability [1]: -0.2

SMILES: c1cncc(CN2CCC(n3ncc4c(N5CCOCC5)nc(-c5ccc6[nH]ccc6c5)nc43)CC2)c1
- cell viability z-score within plate (FLX1): 0.437 ± 0.062
- difference in log2 fold change of viability [1]: -1.08

SMILES: COCC(=O)NC/C=C/c1ccc2ncnc(Nc3ccc(Oc4ccc(C)nc4)c(C)c3)c2c1
- cell viability z-score within plate (FLX1): -0.356 ± 0.16
- difference in log2 fold change of viability [1]: 0.0049

SMILES: CC[C@@H]1C(=O)N(C)c2cnc(Nc3ccc(C(=O)NC4CCN(C)CC4)cc3OC)nc2N1C1CCCC1
- cell viability z-score within plate (FLX1): -1.49 ± 0.57
- difference in log2 fold change of viability [1]: 0.0323

SMILES: O=C(c1ccc(Nc2nccc(-c3cc4ccccc4s3)n2)cc1)N1CCC(N2CCCC2)CC1 [IKK-16 (IKK Inhibitor VII)]
- cell viability z-score within plate (FLX1): 0.237 ± 0.33
- difference in log2 fold change of viability [1]: 0.096
